Reference: ChEMBL document CHEMBL1157539, “Thousands of chemical starting points for antimalarial lead identification” (Nature, 2010)

test system: HepG2; test: GSK_TCMDC: Percent inhibition of human HepG2 cell line. Test compounds present at 10uM.; assay type: functional

Compound | Inhibition [%]
O=C(Nc1ccc([N+](=O)[O-])cc1Br)c1cc2ccccc2nc1Cl | 0
Cc1ccccc1C1CCN(c2ccc(C(=O)Nc3ccccc3)cn2)CC1.O=C(O)C(F)(F)F | 53
COc1ccc(-n2cc(C(=O)c3cc(Br)ccc3O)cc(C#N)c2=O)cc1Cl | 29
O=S(=O)(Nc1ccc(CCN2CCC(N3CCCCC3)CC2)cc1)c1cccc(C(F)(F)F)c1 | 20
CC1CCCN(S(=O)(=O)c2cc(Br)cc3c2N(C(=O)C2CC2)CC3)C1 (centres undefined) | 0
CC(C)(C)c1ccc2[nH]c(-c3ccc(C(=O)NCc4cccc(C(F)(F)F)c4)cc3)nc2c1 | 9
Cc1cc(C(=O)CN2C(=O)NC3(CCCc4ccccc43)C2=O)c(C)n1Cc1ccc(F)cc1 (centres undefined) | 4
O=C(Nc1ccc2c(c1)OCCO2)c1cc(-c2cccnc2)nc2ccc(Cl)cc12 | 2
Cc1c(Cn2nc(Cl)c(N3CCNCC3)cc2=O)cccc1NC(=O)Nc1ccc(-c2ccccc2)cc1.O=C(O)C(F)(F)F | 96
C=CCc1cc(Cc2cnc(N)nc2N)cc(CCC)c1OC | 3
Cl.Clc1cc(Br)ccc1-c1ccc(CNCC2CCNCC2)o1 | 100
CCN(CC)CCCN(Cc1ccc(-c2ccc(C(F)(F)F)cc2)cc1)C(=O)Cn1c(SCc2cccc(F)c2F)cc(=O)c2ccccc21.O=C(O)C(O)C(O)C(=O)O | 45
C=CCN1CCC(N(Cc2cccc(Oc3ccccc3)c2)C(=O)C(c2ccccc2)c2ccccc2)CC1 | 7
CC(=O)Nc1ccc2[nH]cc(C3CCN(CC4CCC(NC(=O)/C=C/c5ccc(Cl)c(Cl)c5)CC4)CC3)c2n1 (centres undefined) | 17
Cl.NC(=O)c1cccc(Nc2nccc(Nc3ccc(Oc4cccc(Cl)c4)c(Cl)c3)n2)c1 | 0
Cl.O=c1cc(NCCCNCc2sc(Br)c(Br)c2Br)[nH]c2ccccc12 | 0
Cc1cccc2nc(-c3cccc(-c4ccc(NC(=O)CN5CCN(C)CC5)cc4)c3)[nH]c12 | 45
O=C(N[C@@H](Cc1ccccc1)C(=O)NCc1cccc2ccccc12)c1ccc(O)c(-c2ccc(Cl)c(Cl)c2)c1 | 0
CCN(CC)CCN(Cc1ccc(-c2ccc(C(F)(F)F)cc2)cc1)C(=O)Cn1c(CCc2cc(F)c(F)cc2F)nc(=O)c2ccccc21.O=C(O)C(O)C(O)C(=O)O | 39
Cc1cc(NC(=O)Nc2ccc3ncccc3c2)c2ccccc2n1 | 6

Compound | Inhibition [%]
CC1(C)N=C(N)N=C(N)N1c1ccc(Cl)c(Cl)c1.Cl | 67
C[C@@H](CNc1ccnc(Nc2ccc3[nH]c(=O)[nH]c3c2)n1)c1ccccc1 | 42
CCOC(=O)NC1=NC(=N)N(OCCCOc2cc(Cl)c(Cl)cc2Cl)C(C)(C)N1 | 63
COC(=O)c1ccc(OCC(C)NCC(O)c2cccc(C(F)(F)F)c2)cc1.O=C(O)/C=C/C(=O)O (centres undefined) | 6
CC(C)CNCc1cccc(-c2ccc(CN(CCCN3CCN(C)CC3)C(=O)/C=C/c3ccccc3)cc2)c1.O=C(O)C(F)(F)F | 48
Cc1cccc2nc(-c3ccc(-c4cccc(CNCCNC(=O)c5ccnn5C)c4)cc3)[nH]c12.O=C(O)C(F)(F)F | 17
O=C(CSc1nccn1C1CCCC1)Nc1cc(C(F)(F)F)ccc1Cl | 0
Cc1nc(-c2cccc(Nc3nccc(NCC(O)c4cccc(C(F)(F)F)c4)n3)c2)cs1 (centres undefined) | 14
CC(C)n1c(CC2CCN(CC3CCN(C(=O)/C=C/c4ccc(Cl)c(Cl)c4)CC3)CC2)nc2ccccc21 | 19
COC(=O)c1cccc(CNCc2cccc(-c3cccc(-c4nc5ccccc5[nH]4)c3)c2)c1.O=C(O)C(F)(F)F | 3
CN1CCN(c2ccnc3cc4c(cc23)N(C(=O)Nc2ccc(-c3ccncc3)c3ccccc23)CC4)CC1.Cl | 10
N#CN1CC[C@@H](NS(=O)(=O)Cc2ccc(Cl)c(Cl)c2)C1 | 13
COc1ccc(NC(=O)[C@H](Cc2ccccc2)Nc2cc(C)nc(NCC3CCCCC3)n2)cc1.O=C(O)C(F)(F)F | 9
O=C(NC1CCN(Cc2ccccc2)CC1)c1cccc(-c2nc3ccc(Cl)cc3[nH]2)c1 | 6
CCn1c(Sc2ccc([N+](=O)[O-])c(C#N)c2)nnc1-c1ccc(Cl)cc1 | 2
Cc1cccc2nc(-c3ccc(-c4ccc(NC(=O)NCc5ccc(F)cc5)cc4)cc3)[nH]c12 | 70
OC(c1nnc(S)n1-c1ccccc1)C(O)c1nnc(S)n1-c1ccccc1 (centres undefined) | 18
CC(C)C[C@H](NC(=O)c1cc2ccccc2s1)C(=O)N[C@H]1CCN(Cc2ccc(I)c(OCCN3CCCC3)c2)C1.O=C(O)C(F)(F)F | 3
CCCCc1ccc2[nH]c(NC(=O)OC)nc2c1 [PARBENDAZOLE] | 26
